Reference: article PMC7862700, “An all-to-all approach to the identification of sequence-specific readers for epigenetic DNA modifications on cytosine”

Key:
Experiment in all cases: DAPPL (digital affinity profiling via proximity ligation, sequencing); 10 mM Tris-HCl pH 7.5, 50 mM NaCl, 1 mM DTT, 4% glycerol, room temperature, 30 min; GST-TFs on glutathione beads, 16-mer random dsDNA library, 0.1% formaldehyde crosslink after washing; high values mean tight binding
FLI1 = target: T1, FLI1 (Homo sapiens, UniProt Q01543 1-452); conditions: protein: recombinant; tags: N-terminal GST; dsDNA, one strand shown
T1 sequence: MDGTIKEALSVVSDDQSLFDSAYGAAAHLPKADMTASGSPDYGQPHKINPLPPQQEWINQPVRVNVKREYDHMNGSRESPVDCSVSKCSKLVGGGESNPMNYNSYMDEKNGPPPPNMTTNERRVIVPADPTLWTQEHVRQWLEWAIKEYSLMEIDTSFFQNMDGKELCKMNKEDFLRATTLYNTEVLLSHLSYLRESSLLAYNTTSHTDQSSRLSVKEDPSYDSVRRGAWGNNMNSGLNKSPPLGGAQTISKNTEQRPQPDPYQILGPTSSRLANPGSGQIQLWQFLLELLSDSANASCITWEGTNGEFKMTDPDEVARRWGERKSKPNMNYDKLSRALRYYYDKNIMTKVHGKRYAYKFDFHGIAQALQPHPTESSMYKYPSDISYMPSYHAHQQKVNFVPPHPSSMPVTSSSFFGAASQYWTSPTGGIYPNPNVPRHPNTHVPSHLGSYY
Method in brief: (§1)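 Pools of DNA-barcoded human transcription factors, expressed in yeast as GST fusions on glutathione beads and combined with a tag-only sample, were incubated with 200 nmole of a 16-mer random double-stranded DNA library. Incubation took 30 min at room temperature in Tris/NaCl/DTT/glycerol buffer and was followed by washing, 0.1% formaldehyde crosslinking, proximity ligation (BsaI/T4 ligase, 1 h, 37 °C), PCR amplification and sequencing on an Illumina NextSeq500. Binding signal is the ratio of a hexamer's read frequency for a factor to its frequency for the tag-only sample.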

ELK1 = target: T2, ELK1 (Homo sapiens, UniProt P19419 1-428); conditions: protein: recombinant; tags: N-terminal GST; dsDNA, one strand shown
T2 sequence: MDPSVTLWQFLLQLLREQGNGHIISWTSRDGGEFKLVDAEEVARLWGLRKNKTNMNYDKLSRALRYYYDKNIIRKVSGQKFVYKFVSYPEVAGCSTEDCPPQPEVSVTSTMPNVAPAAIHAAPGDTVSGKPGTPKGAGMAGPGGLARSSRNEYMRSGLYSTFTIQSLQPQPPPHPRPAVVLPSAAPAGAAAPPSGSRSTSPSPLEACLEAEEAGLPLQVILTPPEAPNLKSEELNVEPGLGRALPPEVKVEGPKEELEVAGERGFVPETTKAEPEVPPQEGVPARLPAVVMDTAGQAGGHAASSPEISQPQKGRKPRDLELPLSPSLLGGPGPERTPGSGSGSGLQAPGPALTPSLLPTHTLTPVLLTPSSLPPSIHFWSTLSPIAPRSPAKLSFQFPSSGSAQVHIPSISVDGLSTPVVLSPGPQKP
Method in brief: as §1

GABPA = target: T3, GABPA (Homo sapiens, UniProt Q06546 1-454); conditions: protein: recombinant; tags: N-terminal GST; dsDNA, one strand shown
T3 sequence: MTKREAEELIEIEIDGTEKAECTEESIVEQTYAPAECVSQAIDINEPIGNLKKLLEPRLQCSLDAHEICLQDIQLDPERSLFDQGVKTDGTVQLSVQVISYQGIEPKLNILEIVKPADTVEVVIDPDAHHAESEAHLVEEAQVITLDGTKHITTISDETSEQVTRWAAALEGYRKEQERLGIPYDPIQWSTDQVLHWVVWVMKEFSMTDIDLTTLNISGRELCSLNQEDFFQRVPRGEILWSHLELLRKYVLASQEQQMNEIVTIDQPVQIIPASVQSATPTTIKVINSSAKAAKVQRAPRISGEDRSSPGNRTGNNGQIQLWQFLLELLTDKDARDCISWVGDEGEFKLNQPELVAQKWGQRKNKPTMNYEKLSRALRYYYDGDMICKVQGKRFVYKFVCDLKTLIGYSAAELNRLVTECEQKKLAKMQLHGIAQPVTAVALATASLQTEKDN
Method in brief: as §1

ERG = target: T4, ERG (Homo sapiens, UniProt P11308 1-479); conditions: protein: recombinant; tags: N-terminal GST; dsDNA, one strand shown
T4 sequence: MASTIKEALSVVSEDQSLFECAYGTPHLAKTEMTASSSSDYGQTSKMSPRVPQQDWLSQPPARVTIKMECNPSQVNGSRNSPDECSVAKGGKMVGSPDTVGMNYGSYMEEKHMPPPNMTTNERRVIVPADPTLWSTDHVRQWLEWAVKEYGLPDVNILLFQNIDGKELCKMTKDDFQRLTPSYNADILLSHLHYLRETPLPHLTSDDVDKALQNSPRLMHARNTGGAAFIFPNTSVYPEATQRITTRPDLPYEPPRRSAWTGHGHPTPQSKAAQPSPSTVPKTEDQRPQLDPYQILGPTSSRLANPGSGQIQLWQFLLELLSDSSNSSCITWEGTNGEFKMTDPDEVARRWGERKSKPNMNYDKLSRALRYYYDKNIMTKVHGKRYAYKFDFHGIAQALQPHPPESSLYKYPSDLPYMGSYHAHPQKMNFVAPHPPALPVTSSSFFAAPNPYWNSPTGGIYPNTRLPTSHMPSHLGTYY
Method in brief: as §1

ELF1 = ELF1 (Homo sapiens, UniProt P32519 1-619); conditions: protein: recombinant; tags: N-terminal GST; dsDNA, one strand shown
Method in brief: as §1

EHF = target: T5, EHF (Homo sapiens, UniProt Q9NZC4 1-300); conditions: protein: recombinant; tags: N-terminal GST; dsDNA, one strand shown
T5 sequence: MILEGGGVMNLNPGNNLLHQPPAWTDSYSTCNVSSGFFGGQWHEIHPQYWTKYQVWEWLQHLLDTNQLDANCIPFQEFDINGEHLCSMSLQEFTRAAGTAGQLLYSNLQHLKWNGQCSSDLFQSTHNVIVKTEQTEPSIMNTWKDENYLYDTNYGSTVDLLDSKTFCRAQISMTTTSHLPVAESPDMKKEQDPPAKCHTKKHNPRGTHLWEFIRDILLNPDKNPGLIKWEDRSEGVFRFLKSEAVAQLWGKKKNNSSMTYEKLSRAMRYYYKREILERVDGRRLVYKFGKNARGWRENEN
Method in brief: as §1

SPI1 = SPI1 (Homo sapiens, UniProt P17947 1-270); conditions: protein: recombinant; tags: N-terminal GST; dsDNA, one strand shown
Method in brief: as §1

SPIB = SPIB (Homo sapiens, UniProt Q01892 1-262); conditions: protein: recombinant; tags: N-terminal GST; dsDNA, one strand shown
Method in brief: as §1

ELK3 = target: T6, ELK3 (Homo sapiens, UniProt P41970 1-407); conditions: protein: recombinant; tags: N-terminal GST; dsDNA, one strand shown
T6 sequence: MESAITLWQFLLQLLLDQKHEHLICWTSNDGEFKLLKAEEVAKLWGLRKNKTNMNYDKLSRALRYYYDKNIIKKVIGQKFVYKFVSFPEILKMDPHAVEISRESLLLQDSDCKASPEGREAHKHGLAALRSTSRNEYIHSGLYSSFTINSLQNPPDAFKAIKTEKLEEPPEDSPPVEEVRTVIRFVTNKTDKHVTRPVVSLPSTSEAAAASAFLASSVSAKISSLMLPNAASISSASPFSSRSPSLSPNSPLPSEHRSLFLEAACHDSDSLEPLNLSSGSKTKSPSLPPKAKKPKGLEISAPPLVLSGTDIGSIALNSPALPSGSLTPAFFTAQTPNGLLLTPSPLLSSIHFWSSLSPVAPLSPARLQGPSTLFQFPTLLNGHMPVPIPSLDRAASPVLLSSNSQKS
Method in brief: as §1

FEV = target: T7, FEV (Homo sapiens, UniProt Q99581 1-238); conditions: protein: recombinant; tags: N-terminal GST; dsDNA, one strand shown
T7 sequence: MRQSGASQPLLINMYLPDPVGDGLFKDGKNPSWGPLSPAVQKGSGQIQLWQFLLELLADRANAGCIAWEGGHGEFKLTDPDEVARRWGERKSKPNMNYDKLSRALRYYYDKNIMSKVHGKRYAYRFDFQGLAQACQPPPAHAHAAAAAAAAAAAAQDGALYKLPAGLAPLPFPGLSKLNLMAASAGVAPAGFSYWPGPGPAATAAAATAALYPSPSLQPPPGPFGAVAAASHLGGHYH
Method in brief: as §1

ETV5 = ETV5 (Homo sapiens, UniProt P41161 1-510); conditions: protein: recombinant; tags: N-terminal GST; dsDNA, one strand shown
Method in brief: as §1

HSF1 = HSF1 (Homo sapiens, UniProt Q00613 1-529); conditions: protein: recombinant; tags: N-terminal GST; chain copies: 3; dsDNA, one strand shown
Method in brief: as §1

SPIC = target: T8, SPIC (Homo sapiens, UniProt Q8N5J4 1-248); conditions: protein: recombinant; tags: N-terminal GST; dsDNA, one strand shown
T8 sequence: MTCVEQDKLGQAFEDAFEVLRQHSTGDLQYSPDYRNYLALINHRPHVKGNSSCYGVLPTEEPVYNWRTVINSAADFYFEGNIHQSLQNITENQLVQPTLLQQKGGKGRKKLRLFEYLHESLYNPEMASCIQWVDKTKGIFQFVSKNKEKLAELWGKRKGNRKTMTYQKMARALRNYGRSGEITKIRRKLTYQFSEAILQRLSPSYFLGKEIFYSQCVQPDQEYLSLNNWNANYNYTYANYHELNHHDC
Method in brief: as §1

ELF4 = ELF4 (Homo sapiens, UniProt Q99607 1-663); conditions: protein: recombinant; tags: N-terminal GST; dsDNA, one strand shown
Method in brief: as §1

ELK4 = target: T9, ELK4 (Homo sapiens, UniProt P28324-2 1-405); conditions: protein: recombinant; tags: N-terminal GST; dsDNA, one strand shown
T9 sequence: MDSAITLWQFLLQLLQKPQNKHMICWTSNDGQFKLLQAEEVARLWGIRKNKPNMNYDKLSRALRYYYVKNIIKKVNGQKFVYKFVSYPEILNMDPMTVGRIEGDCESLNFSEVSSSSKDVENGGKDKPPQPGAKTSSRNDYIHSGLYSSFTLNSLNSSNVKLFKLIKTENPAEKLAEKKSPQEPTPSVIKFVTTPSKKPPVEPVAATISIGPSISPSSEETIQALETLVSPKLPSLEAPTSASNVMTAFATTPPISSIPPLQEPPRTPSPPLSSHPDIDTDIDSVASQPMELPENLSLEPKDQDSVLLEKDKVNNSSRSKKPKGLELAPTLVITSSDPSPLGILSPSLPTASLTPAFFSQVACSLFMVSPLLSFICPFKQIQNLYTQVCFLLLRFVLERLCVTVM
Method in brief: as §1

ETV2 = target: T10, ETV2 (Homo sapiens, UniProt O00321 1-342); conditions: protein: recombinant; tags: N-terminal GST; dsDNA, one strand shown
T10 sequence: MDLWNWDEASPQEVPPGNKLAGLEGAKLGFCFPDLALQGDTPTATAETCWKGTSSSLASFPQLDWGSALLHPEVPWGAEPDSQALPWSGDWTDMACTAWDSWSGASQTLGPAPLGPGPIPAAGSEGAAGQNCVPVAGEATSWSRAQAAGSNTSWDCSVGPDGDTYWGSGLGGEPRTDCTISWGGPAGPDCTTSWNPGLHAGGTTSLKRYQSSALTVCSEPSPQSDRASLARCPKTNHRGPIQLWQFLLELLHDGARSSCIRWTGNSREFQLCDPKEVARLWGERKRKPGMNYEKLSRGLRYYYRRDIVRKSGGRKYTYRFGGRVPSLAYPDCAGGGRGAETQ
Method in brief: as §1

ELF3 = target: T11, ELF3 (Homo sapiens, UniProt P78545 1-371); conditions: protein: recombinant; tags: N-terminal GST; dsDNA, one strand shown
T11 sequence: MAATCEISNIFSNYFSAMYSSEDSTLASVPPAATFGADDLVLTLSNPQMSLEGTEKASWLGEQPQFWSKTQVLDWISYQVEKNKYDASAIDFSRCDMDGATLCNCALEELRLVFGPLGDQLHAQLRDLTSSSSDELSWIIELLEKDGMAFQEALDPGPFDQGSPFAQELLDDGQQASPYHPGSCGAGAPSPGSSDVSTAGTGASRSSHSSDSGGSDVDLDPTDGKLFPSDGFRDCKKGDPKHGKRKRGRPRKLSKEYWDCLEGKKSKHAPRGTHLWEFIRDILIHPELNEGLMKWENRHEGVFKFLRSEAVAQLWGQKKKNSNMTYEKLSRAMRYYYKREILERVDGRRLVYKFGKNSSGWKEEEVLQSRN
Method in brief: as §1

CRX = CRX (Homo sapiens, UniProt O43186 1-299); conditions: protein: recombinant; tags: N-terminal GST; dsDNA, one strand shown
Method in brief: as §1

ETV1 = ETV1 (Homo sapiens, UniProt P50549 1-477); conditions: protein: recombinant; tags: N-terminal GST; dsDNA, one strand shown
Method in brief: as §1

Sequence of HSF1 (Q00613 whole entry): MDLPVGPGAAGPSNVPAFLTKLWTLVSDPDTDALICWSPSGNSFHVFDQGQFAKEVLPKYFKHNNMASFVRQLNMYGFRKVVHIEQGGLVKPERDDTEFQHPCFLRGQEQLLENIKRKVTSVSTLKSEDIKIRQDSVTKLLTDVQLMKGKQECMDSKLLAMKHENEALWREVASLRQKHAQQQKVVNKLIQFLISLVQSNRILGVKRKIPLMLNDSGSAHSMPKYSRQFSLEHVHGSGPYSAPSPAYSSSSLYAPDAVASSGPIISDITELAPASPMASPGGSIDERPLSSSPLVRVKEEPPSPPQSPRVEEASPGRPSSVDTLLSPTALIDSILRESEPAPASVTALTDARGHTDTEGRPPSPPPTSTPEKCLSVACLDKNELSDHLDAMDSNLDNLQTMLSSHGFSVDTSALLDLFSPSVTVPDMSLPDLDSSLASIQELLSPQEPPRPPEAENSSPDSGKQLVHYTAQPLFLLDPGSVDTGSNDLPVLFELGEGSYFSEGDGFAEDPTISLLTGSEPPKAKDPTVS
Sequence of ELF4 (Q99607 whole entry): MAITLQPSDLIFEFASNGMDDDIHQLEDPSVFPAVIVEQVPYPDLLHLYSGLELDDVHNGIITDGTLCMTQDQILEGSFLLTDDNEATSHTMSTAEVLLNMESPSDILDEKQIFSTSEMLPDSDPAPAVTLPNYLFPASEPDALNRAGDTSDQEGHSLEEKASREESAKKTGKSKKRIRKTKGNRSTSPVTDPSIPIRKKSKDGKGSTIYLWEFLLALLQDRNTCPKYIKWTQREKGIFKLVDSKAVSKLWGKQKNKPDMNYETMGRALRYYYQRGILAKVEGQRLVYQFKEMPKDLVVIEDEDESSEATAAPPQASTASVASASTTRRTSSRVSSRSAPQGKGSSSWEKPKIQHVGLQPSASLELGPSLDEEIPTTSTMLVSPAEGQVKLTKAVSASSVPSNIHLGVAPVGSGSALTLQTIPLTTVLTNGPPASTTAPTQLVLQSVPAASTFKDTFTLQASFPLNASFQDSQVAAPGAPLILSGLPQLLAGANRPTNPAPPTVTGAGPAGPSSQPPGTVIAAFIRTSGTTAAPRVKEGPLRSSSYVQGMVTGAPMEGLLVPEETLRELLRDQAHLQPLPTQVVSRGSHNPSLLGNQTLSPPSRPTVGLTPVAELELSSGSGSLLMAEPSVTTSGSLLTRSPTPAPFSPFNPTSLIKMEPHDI
Sequence of ETV1 (P50549 whole entry): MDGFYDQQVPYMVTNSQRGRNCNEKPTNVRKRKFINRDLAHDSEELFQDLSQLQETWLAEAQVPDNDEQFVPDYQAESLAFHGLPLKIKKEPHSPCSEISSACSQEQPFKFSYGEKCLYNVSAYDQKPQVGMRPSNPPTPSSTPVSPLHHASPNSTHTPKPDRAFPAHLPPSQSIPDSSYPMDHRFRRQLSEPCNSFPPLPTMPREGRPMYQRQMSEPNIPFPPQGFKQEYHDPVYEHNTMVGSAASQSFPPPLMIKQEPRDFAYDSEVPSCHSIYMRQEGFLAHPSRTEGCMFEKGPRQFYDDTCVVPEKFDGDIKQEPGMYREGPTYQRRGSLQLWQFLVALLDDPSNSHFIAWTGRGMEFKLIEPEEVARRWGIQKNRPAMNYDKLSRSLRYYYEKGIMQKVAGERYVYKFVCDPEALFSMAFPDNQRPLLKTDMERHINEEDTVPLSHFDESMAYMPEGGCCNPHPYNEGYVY
Sequence of SPIB (Q01892 whole entry): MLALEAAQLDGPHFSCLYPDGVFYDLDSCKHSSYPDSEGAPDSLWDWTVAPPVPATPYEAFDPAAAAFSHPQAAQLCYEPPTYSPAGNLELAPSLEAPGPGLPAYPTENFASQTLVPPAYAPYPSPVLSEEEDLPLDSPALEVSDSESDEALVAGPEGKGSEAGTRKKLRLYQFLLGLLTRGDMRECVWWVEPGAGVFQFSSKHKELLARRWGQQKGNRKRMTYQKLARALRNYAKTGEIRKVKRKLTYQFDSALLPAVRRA
Sequence of CRX (O43186 whole entry): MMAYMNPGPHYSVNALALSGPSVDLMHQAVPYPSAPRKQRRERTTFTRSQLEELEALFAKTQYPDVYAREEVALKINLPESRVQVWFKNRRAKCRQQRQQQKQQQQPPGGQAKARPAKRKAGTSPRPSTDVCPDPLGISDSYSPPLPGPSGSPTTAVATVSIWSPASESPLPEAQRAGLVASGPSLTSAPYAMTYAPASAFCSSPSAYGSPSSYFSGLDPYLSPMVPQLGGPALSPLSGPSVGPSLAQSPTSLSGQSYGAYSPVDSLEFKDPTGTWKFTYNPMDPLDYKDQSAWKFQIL
Sequence of ELF1 (P32519 whole entry): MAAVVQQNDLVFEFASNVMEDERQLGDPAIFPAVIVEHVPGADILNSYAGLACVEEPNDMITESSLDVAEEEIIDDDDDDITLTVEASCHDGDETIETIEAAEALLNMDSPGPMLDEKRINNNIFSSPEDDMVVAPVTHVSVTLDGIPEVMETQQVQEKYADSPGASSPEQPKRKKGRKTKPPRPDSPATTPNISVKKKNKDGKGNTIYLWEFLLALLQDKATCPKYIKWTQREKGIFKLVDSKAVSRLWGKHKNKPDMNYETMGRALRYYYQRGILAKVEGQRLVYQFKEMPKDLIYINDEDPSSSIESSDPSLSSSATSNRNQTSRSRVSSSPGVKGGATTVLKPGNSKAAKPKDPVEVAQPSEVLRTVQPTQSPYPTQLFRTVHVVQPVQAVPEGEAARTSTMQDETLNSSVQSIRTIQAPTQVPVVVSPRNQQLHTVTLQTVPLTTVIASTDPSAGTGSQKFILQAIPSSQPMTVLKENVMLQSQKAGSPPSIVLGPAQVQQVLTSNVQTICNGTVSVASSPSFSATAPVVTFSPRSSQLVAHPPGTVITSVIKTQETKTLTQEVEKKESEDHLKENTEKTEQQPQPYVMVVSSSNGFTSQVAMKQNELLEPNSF
Sequence of ETV5 (P41161 whole entry): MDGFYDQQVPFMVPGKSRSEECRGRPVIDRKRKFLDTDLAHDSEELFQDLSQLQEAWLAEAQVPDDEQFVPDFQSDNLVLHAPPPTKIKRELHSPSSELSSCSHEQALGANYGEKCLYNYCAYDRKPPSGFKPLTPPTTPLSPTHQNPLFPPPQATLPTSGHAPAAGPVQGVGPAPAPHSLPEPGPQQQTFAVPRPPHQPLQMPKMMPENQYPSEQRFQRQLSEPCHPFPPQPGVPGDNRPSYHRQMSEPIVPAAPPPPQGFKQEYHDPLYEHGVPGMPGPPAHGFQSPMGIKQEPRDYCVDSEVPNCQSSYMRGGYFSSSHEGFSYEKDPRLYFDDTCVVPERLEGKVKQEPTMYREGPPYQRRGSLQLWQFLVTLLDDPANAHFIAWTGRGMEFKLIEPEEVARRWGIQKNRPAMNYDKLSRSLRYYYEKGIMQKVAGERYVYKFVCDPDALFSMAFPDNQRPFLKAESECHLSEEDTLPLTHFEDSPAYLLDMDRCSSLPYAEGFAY

Sequence: CTTTGG
- binding signal (FLI1): 1.15 fold enrichment (6-mer frequency, TF over GST control)
- binding signal (ELK1): 1.12 fold enrichment (6-mer frequency, TF over GST control)
- binding signal (GABPA): 1.21 fold enrichment (6-mer frequency, TF over GST control)
- binding signal (ERG): 1.07 fold enrichment (6-mer frequency, TF over GST control)
- binding signal (ELF1): 1.17 fold enrichment (6-mer frequency, TF over GST control)
- binding signal (EHF): 1.11 fold enrichment (6-mer frequency, TF over GST control)
- binding signal (SPI1): 1.21 fold enrichment (6-mer frequency, TF over GST control)
- binding signal (SPIB): 1.04 fold enrichment (6-mer frequency, TF over GST control)
- binding signal (ELK3): 1.13 fold enrichment (6-mer frequency, TF over GST control)
- binding signal (FEV): 1.15 fold enrichment (6-mer frequency, TF over GST control)
- binding signal (ETV5): 1.17 fold enrichment (6-mer frequency, TF over GST control)
- binding signal (HSF1): 1.26 fold enrichment (6-mer frequency, TF over GST control)
- binding signal (SPIC): 1.17 fold enrichment (6-mer frequency, TF over GST control)
- binding signal (ELF4): 1.16 fold enrichment (6-mer frequency, TF over GST control)
- binding signal (ELK4): 1.02 fold enrichment (6-mer frequency, TF over GST control)
- binding signal (ETV2): 1.27 fold enrichment (6-mer frequency, TF over GST control)
- binding signal (ELF3): 1.23 fold enrichment (6-mer frequency, TF over GST control)
- binding signal (CRX): 1.29 fold enrichment (6-mer frequency, TF over GST control)
- binding signal (ETV1): 1.17 fold enrichment (6-mer frequency, TF over GST control)
